Measured values reported in PubChem BioAssay.
The source made the active and inactive calls.

Experiments:
[1] = binders of probe aFSTL3 on microarray, primary screen, stem cell growth factor project, biochemical, small-molecule microarray, fluorescence 635/667 (AID 1064); settings: higher = more signal;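 note: measures binding of the biotinylated anti-FSTL3 antibody to printed compounds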
[2] = binders from COS7 lysate, DM2A8 probe, primary screen, torsin A project, cell lysate, small-molecule microarray, fluorescence 635/667 (AID 1065); settings: higher = more signal, COS7 lysate expressing mutant human TOR1A
[3] = binders of probe aFGF2 on microarray, primary screen, stem cell growth factor project, biochemical, small-molecule microarray, fluorescence 635/667 (AID 1067); settings: higher = more signal;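 note: measures binding of biotinylated aFGF2 protein to printed compounds on slides; z-score merges feature fluorescence and signal-to-noise across triplicate slides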
[4] = binders of probe aFGF10 on microarray, primary screen, stem cell growth factor project, biochemical, small-molecule microarray, fluorescence 635/667 (AID 1071); settings: higher = more signal;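 note: score merges 667 nm spot intensity and signal to noise from triplicate slides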
[5] = target: Neurogenic locus notch homolog protein 2 (Homo sapiens) (UniProt Q04721); test: Notch2 binders on small-molecule microarrays, primary screen, biochemical, small-molecule microarray, 635 nm fluorescence, stem cell growth factors (AID 1073); settings: Notch2 binding, higher = more signal
Chain of Neurogenic locus notch homolog protein 2 (Homo sapiens) (Q04721 whole entry, looked up, canonical isoform): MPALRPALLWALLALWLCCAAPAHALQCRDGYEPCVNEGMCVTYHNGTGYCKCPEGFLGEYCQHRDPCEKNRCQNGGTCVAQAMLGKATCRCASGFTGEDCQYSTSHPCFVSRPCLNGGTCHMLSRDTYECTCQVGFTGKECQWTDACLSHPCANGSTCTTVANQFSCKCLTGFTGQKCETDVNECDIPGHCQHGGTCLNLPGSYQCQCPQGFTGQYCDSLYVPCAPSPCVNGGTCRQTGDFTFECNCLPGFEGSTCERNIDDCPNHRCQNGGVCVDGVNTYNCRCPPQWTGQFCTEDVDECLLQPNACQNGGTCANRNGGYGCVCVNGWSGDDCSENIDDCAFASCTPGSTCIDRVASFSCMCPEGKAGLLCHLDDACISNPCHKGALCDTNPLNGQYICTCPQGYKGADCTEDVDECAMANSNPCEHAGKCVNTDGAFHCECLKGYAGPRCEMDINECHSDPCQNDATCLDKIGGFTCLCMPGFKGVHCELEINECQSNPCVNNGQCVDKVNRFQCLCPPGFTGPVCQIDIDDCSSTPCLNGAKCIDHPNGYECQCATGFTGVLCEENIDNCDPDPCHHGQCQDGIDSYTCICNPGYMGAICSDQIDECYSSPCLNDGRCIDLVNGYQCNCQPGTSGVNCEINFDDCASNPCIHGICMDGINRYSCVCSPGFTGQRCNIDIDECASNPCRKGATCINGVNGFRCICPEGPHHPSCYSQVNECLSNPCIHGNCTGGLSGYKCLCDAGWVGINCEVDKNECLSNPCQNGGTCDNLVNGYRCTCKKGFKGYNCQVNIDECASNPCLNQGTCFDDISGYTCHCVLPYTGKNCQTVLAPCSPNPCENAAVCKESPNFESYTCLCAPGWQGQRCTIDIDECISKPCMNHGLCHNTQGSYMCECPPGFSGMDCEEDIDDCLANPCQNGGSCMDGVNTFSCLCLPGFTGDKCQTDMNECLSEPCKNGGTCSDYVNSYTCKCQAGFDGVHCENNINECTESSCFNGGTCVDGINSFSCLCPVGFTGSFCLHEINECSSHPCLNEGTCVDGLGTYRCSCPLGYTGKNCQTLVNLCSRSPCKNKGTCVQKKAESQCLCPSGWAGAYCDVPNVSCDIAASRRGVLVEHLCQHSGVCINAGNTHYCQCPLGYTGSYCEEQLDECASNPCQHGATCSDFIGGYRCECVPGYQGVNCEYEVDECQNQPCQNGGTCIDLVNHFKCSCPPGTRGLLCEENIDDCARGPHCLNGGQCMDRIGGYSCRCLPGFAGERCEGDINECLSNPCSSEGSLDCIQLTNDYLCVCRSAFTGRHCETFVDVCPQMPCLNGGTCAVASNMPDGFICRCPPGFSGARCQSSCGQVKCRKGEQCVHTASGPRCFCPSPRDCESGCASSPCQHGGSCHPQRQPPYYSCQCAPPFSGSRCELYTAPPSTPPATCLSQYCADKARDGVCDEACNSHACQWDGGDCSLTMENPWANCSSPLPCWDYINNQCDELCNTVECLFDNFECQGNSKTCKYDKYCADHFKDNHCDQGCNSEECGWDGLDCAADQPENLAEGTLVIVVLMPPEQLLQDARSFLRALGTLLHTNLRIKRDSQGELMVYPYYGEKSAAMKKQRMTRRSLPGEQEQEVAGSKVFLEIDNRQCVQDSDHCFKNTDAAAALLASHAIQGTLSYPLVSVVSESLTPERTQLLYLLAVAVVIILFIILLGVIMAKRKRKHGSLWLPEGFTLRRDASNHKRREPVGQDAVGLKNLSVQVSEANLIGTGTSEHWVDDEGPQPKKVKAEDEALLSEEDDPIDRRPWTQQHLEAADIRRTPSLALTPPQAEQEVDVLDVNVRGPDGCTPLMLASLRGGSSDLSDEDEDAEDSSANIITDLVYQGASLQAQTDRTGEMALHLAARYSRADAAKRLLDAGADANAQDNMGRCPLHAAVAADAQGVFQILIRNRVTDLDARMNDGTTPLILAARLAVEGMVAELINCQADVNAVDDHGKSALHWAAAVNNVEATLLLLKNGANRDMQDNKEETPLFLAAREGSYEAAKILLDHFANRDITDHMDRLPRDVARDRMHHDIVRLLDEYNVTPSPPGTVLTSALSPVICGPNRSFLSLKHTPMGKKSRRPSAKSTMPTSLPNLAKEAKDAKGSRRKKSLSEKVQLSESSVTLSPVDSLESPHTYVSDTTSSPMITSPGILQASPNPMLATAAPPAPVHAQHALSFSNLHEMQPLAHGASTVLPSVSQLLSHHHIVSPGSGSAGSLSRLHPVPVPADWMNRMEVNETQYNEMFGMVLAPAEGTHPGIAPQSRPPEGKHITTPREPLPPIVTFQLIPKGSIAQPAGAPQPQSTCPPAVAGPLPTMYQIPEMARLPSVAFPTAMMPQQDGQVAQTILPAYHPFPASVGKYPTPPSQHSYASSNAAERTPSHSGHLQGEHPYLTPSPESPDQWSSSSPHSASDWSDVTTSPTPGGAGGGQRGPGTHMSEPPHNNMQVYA

[6] = target: Pro-neuregulin-1, membrane-bound isoform (Homo sapiens) (UniProt Q02297); test: NRG1 binders on small-molecule microarrays, primary screen, psychiatric disease protein project, biochemical, small-molecule microarray, fluorescence 635/667 (AID 1075); settings: NRG1 binding, 635 nm fluorescence, higher = more signal;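 note: score combines 667 nm spot fluorescence with signal to noise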
Chain of Pro-neuregulin-1, membrane-bound isoform (Homo sapiens) (Q02297 whole entry, looked up, the tested form may be a part, canonical isoform): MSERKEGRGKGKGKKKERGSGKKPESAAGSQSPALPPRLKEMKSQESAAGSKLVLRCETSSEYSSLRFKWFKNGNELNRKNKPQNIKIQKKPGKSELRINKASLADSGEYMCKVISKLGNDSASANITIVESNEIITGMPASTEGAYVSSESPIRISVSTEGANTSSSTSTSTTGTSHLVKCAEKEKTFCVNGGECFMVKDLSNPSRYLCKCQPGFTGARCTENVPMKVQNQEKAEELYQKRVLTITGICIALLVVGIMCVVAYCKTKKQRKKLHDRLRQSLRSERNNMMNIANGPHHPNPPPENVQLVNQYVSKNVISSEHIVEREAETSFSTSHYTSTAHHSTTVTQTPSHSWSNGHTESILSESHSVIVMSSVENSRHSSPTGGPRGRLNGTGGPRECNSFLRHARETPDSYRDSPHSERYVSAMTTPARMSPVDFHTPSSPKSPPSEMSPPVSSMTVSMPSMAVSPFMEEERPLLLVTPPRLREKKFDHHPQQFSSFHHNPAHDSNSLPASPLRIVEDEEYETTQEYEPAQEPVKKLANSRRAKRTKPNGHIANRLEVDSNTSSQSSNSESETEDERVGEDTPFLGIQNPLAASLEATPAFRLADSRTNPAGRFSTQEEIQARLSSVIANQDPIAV

[7] = system: Neuregulin-1 EGF-like domain; test: binders of neuregulin-1 EGF-like domain, primary screen, biochemical, small-molecule microarray, 635 nm fluorescence (AID 1081); settings: small-molecule microarray binding, higher = more signal;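 note: binding of the protein to compounds printed on small-molecule microarray slides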
[8] = FRG1 promoter luciferase signal modulators, primary screen, FRG1 inhibition for FSHD, cell-based, C2C12 myotubes, firefly/Renilla luciferase, luminescence (AID 1084); settings: higher = more signal, called active from +8 up or from −8 down
[9] = binders of probe aFST on microarray, primary screen, stem cell growth factor project, biochemical, small-molecule microarray, fluorescence 635/667 (AID 1086); settings: higher = more signal;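 note: score merges 667 nm fluorescence with signal-to-noise of each printed compound spot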
[10] = binders of probe aHhip on microarray, primary screen, stem cell growth factor project, biochemical, small-molecule microarray, fluorescence 635/667 (AID 1087); settings: higher = more signal;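 note: score merges spot fluorescence at 667nm with spot signal to noise ratio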
[11] = system: PRMT1 (protein arginine N-methyltransferase 1); test: PRMT1 binders on small-molecule microarrays, primary screen, biochemical, small-molecule microarray, 635 nm fluorescence (AID 1088); settings: small-molecule microarray binding, higher = more signal;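 note: binding of Prmt1 protein to compounds spotted on small-molecule microarray slides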
[12] = yeast growth modulation, basal conditions, primary screen, YJM789 clinical isolate, OD600, 24 h (AID 1089);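 note: growth of clinical yeast isolate S. cerevisiae YJM 789 seeded 1000 cells per well; test concentration not given here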; settings: S. cerevisiae YJM789 growth, higher = more signal, called active from +8 up or from −8 down
[13] = fission yeast growth modulation, primary screen, strain 972, OD600, 24 h, no modulator (AID 1090);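 note: basal condition with compound alone and no growth modifier present; test concentration not given here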; settings: S. pombe 972 growth, higher = more signal, called active from +8 up or from −8 down
[14] = S. cerevisiae growth modulation with rapamycin, primary screen, strain BY4716, OD600, 96 h (AID 1091); settings: higher = more signal, called active from +8 up or from −8 down; note: test concentration not given here
[15] = target: Torsin-1A-interacting protein 2 (Homo sapiens) (UniProt Q8NFQ8); test: LULL1 binders on small-molecule microarray, primary screen, cell lysate, human LULL1 lysate, 635/667 nm fluorescence (AID 1092); settings: hLULL1 lysate binding, 635 nm fluorescence, higher = more signal;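 note: probe is lysate of COS7 cells overexpressing human LULL1; score merges per-feature 667 nm fluorescence with signal-to-noise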
Chain of Torsin-1A-interacting protein 2 (Homo sapiens) (Q8NFQ8 whole entry, looked up): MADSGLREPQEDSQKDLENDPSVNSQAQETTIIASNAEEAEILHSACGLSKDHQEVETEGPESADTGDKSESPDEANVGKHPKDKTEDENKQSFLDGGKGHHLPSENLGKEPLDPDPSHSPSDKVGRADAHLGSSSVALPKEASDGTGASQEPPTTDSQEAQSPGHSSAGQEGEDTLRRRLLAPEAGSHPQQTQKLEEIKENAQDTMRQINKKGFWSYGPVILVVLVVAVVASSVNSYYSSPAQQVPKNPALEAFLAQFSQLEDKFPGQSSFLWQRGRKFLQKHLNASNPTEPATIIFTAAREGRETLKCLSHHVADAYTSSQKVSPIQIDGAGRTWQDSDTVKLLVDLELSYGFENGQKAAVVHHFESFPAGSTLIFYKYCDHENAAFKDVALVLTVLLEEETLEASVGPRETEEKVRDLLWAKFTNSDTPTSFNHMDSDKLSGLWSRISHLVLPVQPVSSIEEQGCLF

[16] = E. coli growth modulation, two-sided OD650, primary screen, E. coli filamentation project, strain DRC41, 24 h (AID 1093); settings: OD650, 24 h, higher = more signal, called active from +8 up or from −8 down;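 note: MC1000 strain lacking acrAB efflux and sulA so SOS filamentation is blocked; test concentration not given here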
[17] = small-molecule microarray binders of probe aLefty2, primary screen, biochemical, biotinylated probe, 635/667 nm fluorescence (AID 1094); settings: higher = more signal;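 note: score merges spot fluorescence near 667 nm with spot signal-to-noise ratio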
[18] = system: Noggin (protein binding on small-molecule microarray); test: Noggin binders on small-molecule microarray, primary screen, biochemical, 635/667 nm fluorescence (AID 1095); settings: 635 nm fluorescence, higher = more signal;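 note: score merges 667 nm feature fluorescence with signal to noise over triplicate slides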
[19] = target: Neurogenic locus notch homolog protein 3 (Homo sapiens) (UniProt Q9UM47); test: NOTCH3 binders on small-molecule microarray, primary screen, biochemical, 635/667 nm fluorescence (AID 1096); settings: NOTCH3 binding, 635 nm fluorescence, higher = more signal
[20] = small-molecule microarray binders of probe aEGFR, primary screen, biochemical, biotinylated probe, 635/667 nm fluorescence (AID 1097); settings: higher = more signal;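 note: probe is a biotinylated anti-EGFR antibody binding compounds printed on slides; score combines fluorescence near 667 nm and signal to noise of each spot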

| Compound | composite z-score [1] | composite z-score [2] | composite z-score [3] | composite z-score [4] | composite z-score [5] | composite z-score [6] | composite z-score [7] | z-score [8] | composite z-score [9] | composite z-score [10] | composite z-score [11] | z-score [12] | z-score [13] | z-score [14] | composite z-score [15] | z-score [16] | composite z-score [17] | composite z-score [18] | composite z-score [19] | composite z-score [20] |
| --- | --- | --- | --- | --- | --- | --- | --- | --- | --- | --- | --- | --- | --- | --- | --- | --- | --- | --- | --- | --- |
| CCOC(=O)[C@H](Cc1ccccc1)NC(=O)CCC1CC(OC(=O)NCc2cccc3ccccc23)CC2(CCCC(COC(=O)NCc3ccc4c(c3)OCO4)O2)O1 (stereo not given in full) | -0.341 | -0.261 | -0.0391 | 0.694 | 0.305 | 0.188 | 1.07 | 1.4 (inactive) | 0.0918 | -0.134 | -0.0058 | 0.549 (inactive) | -0.02 (inactive) | 0.743 (inactive) | 1.8 | 0.951 (inactive) | -0.139 | 0.453 | 0.227 | 0.104 |
| C#CCCCON=C1C[C@@H](O)[C@@H](O)[C@@H]2[C@@H]3C(=O)N(C[C@@H]4CCCO4)C(=O)[C@@H]3CC[C@@H]12 | -0.499 | 0.153 | -0.0909 | 0.691 | 0.922 | 0.404 | 0.275 | 0.737 (inactive) | -0.0371 | 0.0373 | 0.345 | -0.281 (inactive) | 0.504 (inactive) | -0.747 (inactive) | 0.379 | 0.133 (inactive) | -0.119 | 0.595 | 0.752 | -0.0436 |
| COc1ccc(COC(=O)NN=C2C[C@@H](O)[C@@H](O)[C@@H]3[C@@H]4C(=O)N(Cc5ccccc5)C(=O)[C@@H]4CC[C@@H]23)cc1 | -0.512 | -0.0209 | -0.0286 | 0.291 | 0.383 | -0.271 | -0.214 | 0.364 (inactive) | 0.268 | 0.0183 | 0.166 | 0.712 (inactive) | 0.304 (inactive) | -0.0766 (inactive) | 0.105 | 0.555 (inactive) | -0.0873 | 0.123 | 0.724 | -0.0868 |
| CN1CCc2nc(-c3ccccc3)c(-c3ccccc3)cc2C1 | -0.16 | 0.0357 | -0.128 | 0.239 | 0.521 | -0.013 | -0.326 | -0.0006 (inactive) | -0.117 | -0.148 | -0.288 | 0.0301 (inactive) | 0.173 (inactive) | -1.35 (inactive) | -0.0501 | 0.697 (inactive) | 0.361 | 0.405 | 0.157 | -0.0382 |
| CC(C)CON=C1C[C@@H](O)[C@@H](O)[C@@H]2[C@@H]3C(=O)N(Cc4ccccc4)C(=O)[C@@H]3CC[C@H]12 | -0.467 | 0.0791 | -0.143 | -0.0185 | 0.587 | 0.349 | 0.0796 | 0.602 (inactive) | -0.153 | -0.204 | -0.238 | -0.549 (inactive) | -0.449 (inactive) | -1.17 (inactive) | 0.12 | 0.843 (inactive) | -0.117 | 0.454 | 0.824 | 0.088 |
| COC(=O)CC=C[C@@H](C)[C@@H](C=NOC[C@@H](O)COCc1ccco1)OC | -0.663 | 2.07 | -0.225 | -0.813 | -1.05 | -0.209 | 0.532 | 0.103 (inactive) | -0.466 | -0.164 | 0.302 | -0.0605 (inactive) | -0.543 (inactive) | 0.225 (inactive) | 0.378 | -0.255 (inactive) | -0.336 | 1.49 | -0.456 | -0.132 |
| CCCCOC(OCCCC)C(O)CSc1ccc2ccccc2c1 (stereo not given) | -0.283 | 0.61 | -0.0599 | 0.291 | 0.525 | -0.213 | 0.461 | -1.52 (inactive) | 0.105 | 0.157 | 0.642 | 0.12 (inactive) | -2.25 (inactive) | 0.594 (inactive) | 0.556 | -0.419 (inactive) | -0.136 | 0.542 | 0.776 | -0.15 |
| CC(=O)OC[C@H]1O[C@H](CC=NO[C@@H](C)c2cn([C@H](CO)Cc3ccccc3)nn2)C=C[C@@H]1OC(C)=O | -0.513 | 0.386 | -0.104 | 0.649 | 0.804 | 1.24 | 0.732 | 0.386 (inactive) | 0.275 | 0.225 | 1.56 | -0.283 (inactive) | -0.359 (inactive) | -0.346 (inactive) | 0.96 | -0.477 (inactive) | -0.0137 | 0.336 | 0.55 | 0.0035 |
| COC(=O)[C@H](C)NC(=O)CCC1CC(OC(=O)NCc2cccc3ccccc23)CC2(CCCC(COC(=O)NCc3ccccc3)O2)O1 (stereo not given in full) | -0.425 | -0.261 | 0.026 | 0.329 | 1.39 | 0.853 | 0.78 | 2.13 (inactive) | 0.2 | -0.374 | 1.29 | -0.68 (inactive) | 0.507 (inactive) | -0.936 (inactive) | 1.97 | -0.351 (inactive) | -0.0638 | 0.478 | 1.09 | 0.12 |
| CC(C)=CCCC(C)=CCON=C1C[C@@H](O)[C@@H](O)[C@@H]2[C@@H]3C(=O)N(Cc4ccc5c(c4)OCO5)C(=O)[C@@H]3CC[C@@H]12 | -0.316 | -0.777 | -0.241 | 0.31 | 0.397 | 0.364 | 0.974 | 0.397 (inactive) | 0.396 | -0.0618 | 1.54 | 0.0718 (inactive) | 1.03 (inactive) | -0.864 (inactive) | 2.06 | 0.813 (inactive) | 0.0478 | 0.837 | 0.983 | -0.0432 |
